This is part of a sample that, as a whole, favours compounds with a hit. Of some 79,000 tested, about 15% had one in any assay. Activity calls are given as the source filed them. No stated cut-off is given here; in the data, active means growth inhibition above about 70%; inactive means the rest.
assay: NCI Yeast Anticancer Drug Screen. Data for the rad18 strain (AID 177); conditions: S. cerevisiae rad18 mutant growth inhibition; at 33.0 µM; hits give high values
Procedure, shortened: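 Screen uses a yeast strain with a defined lesion in DNA damage repair; compound effect is read as loss of growth compared to untreated vehicle cultures.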

Structure (SMILES)	growth inhibition
CCCCCCOC(=O)NCCOC(=O)Nc1ccccc1	4% (inactive)
C[C](C)(C)[Ge]([O][Ge]([c]1ccccc1)[c]1ccccc1)([O][Ge]([c]1ccccc1)[c]1ccccc1)[C](C)(C)C	73% (active)
CCc1c(Cl)c(C)cc(O)c1Cl	-46% (inactive)
Cc1nc(Nc2ccccc2[N+](=O)[O-])sc1C(=O)CC(=O)C(=O)Nc1c(C(C)C)cccc1C(C)C	0% (inactive)
O=[N+]([O-])c1cccc2nc3ccccc3c(NCCCn3ccnc3[N+](=O)[O-])c12	96% (active)
CCCCCCC(O)CNCc1ccnc2ccc(OC)cc12 (stereo not drawn)	19% (inactive)
Cc1c2cccc(Sc3ccccc3)c2c2c3c(cccc13)[S+](c1ccccc1)C2 (stereo not drawn)	95% (active)
C=C1CCC(O)C/C1=C/C=C1\CCCC2(C)C1CCC2C(C)CCCC(C)C (stereo not drawn)	13% (inactive)
NC1=NNC2(C(N)=N1)c1ccccc1-c1ccccc12	18% (inactive)
COc1cc2cc3c4cc(OC)c(OC)cc4cc[n+]3c(C)c2cc1OC	-22% (inactive)
COC(=O)NC1C(C)OC(OC2C/C=C(/C)C3C=CC4C(OC5CC(OC6CC(O)C(OC7CC(O)C(OC)C(C)O7)C(C)O6)C(O)C(C)O5)C(C)CC(C)C4C3(C)/C(O)=C3\C(=O)OC4(CC(C)C(CO)=CC4/C=C\2C)C3=O)CC1(C)[N+](=O)[O-] (stereo not drawn)	14% (inactive)
O=C1CSC(c2cccc(Cl)c2)N1c1ccc(-c2ccc(-n3c(-c4ccccc4)nc4ccccc4c3=O)cc2)cc1 (stereo not drawn)	22% (inactive)
CCOC(=O)C(C(=O)OCC)=P(c1ccccc1)(c1ccccc1)c1ccccc1	12% (inactive)
O=C(Oc1ccc2c(c1)CN(Cc1ccccc1)CO2)c1ccccc1	28% (inactive)
CN(C)[C@@H]1C(=O)C(C(N)=O)=C(O)[C@@]2(O)C(=O)C3=C(O)c4c(O)cccc4C[C@H]3C[C@@H]12	95% (active)
O=[N+]([O-])c1ccc2c(c1)/C(=N/N=C1c3ccccc3Cc3ccccc31)c1cc([N+](=O)[O-])cc([N+](=O)[O-])c1-2	97% (active)
Cc1nc2c(Br)cc(Br)cc2c(=O)n1-c1ccccc1NC1OCC(O)C(O)C1O (stereo not drawn)	62% (inactive)
Cc1cc(N(CCOS(C)(=O)=O)CCOS(C)(=O)=O)ccc1C=Nc1ccc(-c2nc(Cc3ccccc3)sc2C)cc1	94% (active)

same assay, conditions: S. cerevisiae rad18 mutant growth inhibition; at 100.0 µM; hits give high values

Structure (SMILES)	growth inhibition
O=C1/C(=C/c2ccccc2)CCCC1CN1CCCCC1 (stereo not drawn)	90% (active)
C#CCN(Cc1ccc2nc(N)[nH]c(=O)c2c1)c1ccc(C(=O)NC(CCC(=O)O)C(=O)O)cc1 (stereo not drawn)	65% (inactive)
O=C(O)CNC(=S)Nc1ccccc1	82% (active)
N/C(=N/N=C/c1cc(Br)cc(Br)c1O)NO	97% (active)
C[Si](C)(C)/C=C/CCNC(C#N)c1ccccc1 (stereo not drawn)	92% (active)
CCCCCCCCCCCCCCCCOP(=O)(O)OCC(N)C(=O)O (stereo not drawn)	97% (active)
CC1=C(C(=O)NCc2ccccc2)C(c2ccccc2)C(C(=O)NCc2ccccc2)=C(C)N1	96% (active)
O=[N+]([O-])c1cc(S(=O)(=O)Nc2ccccc2)ccc1Nc1ccccc1	79% (active)
COc1cc2ccnc(-c3c4ccccc4c(N)c4c(OC)c(OC)ccc34)c2cc1OC	74% (active)
CCOC(=O)C1=C(C)NC(C)=C(C(=O)OCCNC(=O)c2ccc(N=[N+]=[N-])cc2)C1c1ccccc1C(F)(F)F (stereo not drawn)	23% (inactive)
Cc1cc(C)c(NC(=S)NC(=O)c2ccccc2)cc1C	-46% (inactive)
CNCCCNc1c2ccccc2nc2cccc([N+](=O)[O-])c12	96% (active)
COc1c(O)c(C=O)c(Br)c(C=O)c1O	90% (active)
Cc1c(C)c(C)c(CSC(=N)N)c(C)c1C	98% (active)
O=C(CSC(=S)N1CCCCC1)Nc1nc2c(s1)CCCC2	76% (active)
CNC(=O)OCc1c(COC(=O)NC)c(-c2ccc(Cl)cc2)n2c1CCC2	97% (active)
CC(=O)OC1CC2C(C)(C)C(=O)C=C[C@]2(C)C2CCC3(C)C(=CCC3[C@H](CO)C[C@H](O)C(=O)C(C)(C)O)[C@]12C (stereo partly drawn)	74% (active)
CCCCCCOC(=O)NCCOC(=O)Nc1ccccc1	6% (inactive)

Structure (SMILES)	growth inhibition
C[C](C)(C)[Ge]([O][Ge]([c]1ccccc1)[c]1ccccc1)([O][Ge]([c]1ccccc1)[c]1ccccc1)[C](C)(C)C	74% (active)
CCc1c(Cl)c(C)cc(O)c1Cl	50% (inactive)
Cc1nc(Nc2ccccc2[N+](=O)[O-])sc1C(=O)CC(=O)C(=O)Nc1c(C(C)C)cccc1C(C)C	-3% (inactive)
O=[N+]([O-])c1cccc2nc3ccccc3c(NCCCn3ccnc3[N+](=O)[O-])c12	96% (active)
CCCCCCC(O)CNCc1ccnc2ccc(OC)cc12 (stereo not drawn)	30% (inactive)
Cc1c2cccc(Sc3ccccc3)c2c2c3c(cccc13)[S+](c1ccccc1)C2 (stereo not drawn)	83% (active)
C=C1CCC(O)C/C1=C/C=C1\CCCC2(C)C1CCC2C(C)CCCC(C)C (stereo not drawn)	34% (inactive)
NC1=NNC2(C(N)=N1)c1ccccc1-c1ccccc12	97% (active)
COc1cc2cc3c4cc(OC)c(OC)cc4cc[n+]3c(C)c2cc1OC	-22% (inactive)
COC(=O)NC1C(C)OC(OC2C/C=C(/C)C3C=CC4C(OC5CC(OC6CC(O)C(OC7CC(O)C(OC)C(C)O7)C(C)O6)C(O)C(C)O5)C(C)CC(C)C4C3(C)/C(O)=C3\C(=O)OC4(CC(C)C(CO)=CC4/C=C\2C)C3=O)CC1(C)[N+](=O)[O-] (stereo not drawn)	13% (inactive)
O=C1CSC(c2cccc(Cl)c2)N1c1ccc(-c2ccc(-n3c(-c4ccccc4)nc4ccccc4c3=O)cc2)cc1 (stereo not drawn)	31% (inactive)
CCOC(=O)C(C(=O)OCC)=P(c1ccccc1)(c1ccccc1)c1ccccc1	95% (active)
O=C(Oc1ccc2c(c1)CN(Cc1ccccc1)CO2)c1ccccc1	72% (active)
CN(C)[C@@H]1C(=O)C(C(N)=O)=C(O)[C@@]2(O)C(=O)C3=C(O)c4c(O)cccc4C[C@H]3C[C@@H]12	99% (active)
O=[N+]([O-])c1ccc2c(c1)/C(=N/N=C1c3ccccc3Cc3ccccc31)c1cc([N+](=O)[O-])cc([N+](=O)[O-])c1-2	94% (active)
Cc1nc2c(Br)cc(Br)cc2c(=O)n1-c1ccccc1NC1OCC(O)C(O)C1O (stereo not drawn)	97% (active)
Cc1cc(N(CCOS(C)(=O)=O)CCOS(C)(=O)=O)ccc1C=Nc1ccc(-c2nc(Cc3ccccc3)sc2C)cc1	98% (active)

— PubChem BioAssay (NCI)
